{
  "source": "the supplement of paper PMC6411743",
  "note": "± gives the standard deviation of the averaged measurements. The full data set covers some 6,200 targets. This sample favours those with the largest changes.",
  "data": [
    {"compound": "Nc1ncnc2c1ncn2[C@@H]1O[C@H](COP(=O)(O)OP(=O)(O)NP(=O)(O)O)[C@@H](O)[C@H]1O [adenylyl imidodiphosphate]", "test": "NP40-soluble protein abundance relative to vehicle (solubility fold change) (ratio); higher = more soluble protein in presence of AMP-PNP", "conditions": "concentration: 10mM", "procedure,_shortened": "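Jurkat crude lysate (Dounce-homogenised) was treated with eight concentrations from 0.1 to 10 mM for 10 min at room temperature, then 3 min at 37 °C. It was solubilised with 0.8% NP40 and benzonase (60 min, 4 °C) and ultracentrifuged, and the supernatant was TMT-labelled for LC-MS/MS. Intensities were vsn-normalised, and the value is the fold change against the NP40-processed vehicle per replicate, from three independent experiments.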", "values": [
      {"target": "UniProt Q8TEQ0|Q8TEQ0-2", "sequence (Q8TEQ0 whole entry)": "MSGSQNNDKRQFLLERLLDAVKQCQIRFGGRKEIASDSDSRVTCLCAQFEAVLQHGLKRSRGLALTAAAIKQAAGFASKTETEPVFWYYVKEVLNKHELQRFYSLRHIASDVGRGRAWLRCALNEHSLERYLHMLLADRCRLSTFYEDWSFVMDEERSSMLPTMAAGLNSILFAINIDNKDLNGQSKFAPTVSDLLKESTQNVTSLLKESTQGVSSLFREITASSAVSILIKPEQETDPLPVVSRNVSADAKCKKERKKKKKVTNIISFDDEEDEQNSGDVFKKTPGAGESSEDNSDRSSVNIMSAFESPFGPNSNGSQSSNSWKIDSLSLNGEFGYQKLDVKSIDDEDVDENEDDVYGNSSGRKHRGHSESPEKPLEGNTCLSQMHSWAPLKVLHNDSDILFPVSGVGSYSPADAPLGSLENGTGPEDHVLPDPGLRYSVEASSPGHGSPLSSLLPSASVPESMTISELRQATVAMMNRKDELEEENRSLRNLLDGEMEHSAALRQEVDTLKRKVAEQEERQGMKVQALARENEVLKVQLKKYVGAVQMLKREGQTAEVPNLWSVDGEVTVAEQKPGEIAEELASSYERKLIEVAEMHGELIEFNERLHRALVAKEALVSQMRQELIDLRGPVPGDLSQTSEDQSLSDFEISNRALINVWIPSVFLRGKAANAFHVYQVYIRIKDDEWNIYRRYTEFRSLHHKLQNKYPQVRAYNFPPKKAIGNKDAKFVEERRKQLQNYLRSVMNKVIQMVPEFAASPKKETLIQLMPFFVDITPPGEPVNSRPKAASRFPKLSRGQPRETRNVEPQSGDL", "NP40-soluble protein abundance": "0.953 ± 0.021"},
      {"target": "UniProt Q14444|Q14444-2", "NP40-soluble protein abundance": "1.25 ± 0.08"},
      {"target": "UniProt Q15056-2|Q15056", "NP40-soluble protein abundance": "0.884 ± 0.21"},
      {"target": "TMED4 (UniProt Q7Z7H5)", "sequence (Q7Z7H5 whole entry)": "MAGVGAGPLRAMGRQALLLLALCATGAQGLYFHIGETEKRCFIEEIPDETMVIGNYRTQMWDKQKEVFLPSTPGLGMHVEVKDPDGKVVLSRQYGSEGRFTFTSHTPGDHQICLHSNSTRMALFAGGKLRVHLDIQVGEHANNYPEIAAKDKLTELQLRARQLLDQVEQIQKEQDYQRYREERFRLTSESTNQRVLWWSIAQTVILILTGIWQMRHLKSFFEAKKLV", "NP40-soluble protein abundance": "1 ± 0.038"},
      {"target": "IQGAP2 (UniProt Q13576)", "NP40-soluble protein abundance": "0.932 ± 0.038"},
      {"target": "UniProt Q13825|Q13825-2", "NP40-soluble protein abundance": "1.06 ± 0.025"},
      {"target": "UniProt Q7L5Y1|Q7L5Y1-4|Q7L5Y1-5", "NP40-soluble protein abundance": "0.996 ± 0.0075"},
      {"target": "ABHD11 (UniProt Q8NFV4)", "NP40-soluble protein abundance": "1.01 ± 0.048"},
      {"target": "UniProt Q969T7|Q969T7-2", "NP40-soluble protein abundance": "0.963 ± 0.046"},
      {"target": "ANKRD13A (UniProt Q8IZ07)", "sequence (Q8IZ07 whole entry)": "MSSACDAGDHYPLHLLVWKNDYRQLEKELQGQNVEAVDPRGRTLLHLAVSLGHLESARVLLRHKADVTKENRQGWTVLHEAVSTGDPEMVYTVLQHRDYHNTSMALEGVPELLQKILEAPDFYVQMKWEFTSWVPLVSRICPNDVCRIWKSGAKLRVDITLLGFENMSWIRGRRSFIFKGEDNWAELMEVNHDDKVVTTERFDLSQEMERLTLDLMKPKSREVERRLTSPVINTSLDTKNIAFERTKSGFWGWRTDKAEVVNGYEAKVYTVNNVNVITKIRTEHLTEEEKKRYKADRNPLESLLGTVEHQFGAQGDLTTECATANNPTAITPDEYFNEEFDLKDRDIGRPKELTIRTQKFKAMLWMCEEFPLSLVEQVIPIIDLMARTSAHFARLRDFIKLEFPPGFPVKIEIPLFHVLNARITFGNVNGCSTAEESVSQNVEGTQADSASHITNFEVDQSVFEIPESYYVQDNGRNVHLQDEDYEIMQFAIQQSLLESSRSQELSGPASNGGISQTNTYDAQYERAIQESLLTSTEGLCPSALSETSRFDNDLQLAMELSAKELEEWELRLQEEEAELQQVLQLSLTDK", "NP40-soluble protein abundance": "1.08 ± 0.047"},
      {"target": "TAF9 (UniProt Q16594)", "NP40-soluble protein abundance": "1.05 ± 0.039"},
      {"target": "UniProt Q93074-2", "NP40-soluble protein abundance": "0.999 ± 0.067"},
      {"target": "UniProt Q6UN15|Q6UN15-3", "sequence (Q6UN15 whole entry)": "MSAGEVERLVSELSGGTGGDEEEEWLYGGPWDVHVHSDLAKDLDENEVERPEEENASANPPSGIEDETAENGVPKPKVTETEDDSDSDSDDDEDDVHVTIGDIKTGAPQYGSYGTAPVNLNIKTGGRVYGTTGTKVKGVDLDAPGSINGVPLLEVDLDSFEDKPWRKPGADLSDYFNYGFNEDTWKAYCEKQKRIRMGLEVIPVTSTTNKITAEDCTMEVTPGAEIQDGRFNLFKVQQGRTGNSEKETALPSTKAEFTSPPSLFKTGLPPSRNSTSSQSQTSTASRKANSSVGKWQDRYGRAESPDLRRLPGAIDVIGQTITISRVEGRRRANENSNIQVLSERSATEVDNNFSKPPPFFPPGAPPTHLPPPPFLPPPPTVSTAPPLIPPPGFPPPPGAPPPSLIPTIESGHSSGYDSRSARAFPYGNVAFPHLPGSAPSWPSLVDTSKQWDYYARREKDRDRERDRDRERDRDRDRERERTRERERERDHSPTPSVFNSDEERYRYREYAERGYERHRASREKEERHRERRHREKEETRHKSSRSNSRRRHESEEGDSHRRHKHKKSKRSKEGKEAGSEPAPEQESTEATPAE", "NP40-soluble protein abundance": "1.15 ± 0.064"},
      {"target": "GTF3C6 (UniProt Q969F1)", "NP40-soluble protein abundance": "1.01 ± 0.035"},
      {"target": "GATAD2B (UniProt Q8WXI9)", "NP40-soluble protein abundance": "1.02 ± 0.03"},
      {"target": "UniProt Q8IYB5-2|Q8IYB5-3", "NP40-soluble protein abundance": "1.01 ± 0.015"},
      {"target": "UniProt Q6P6C2|Q6P6C2-1", "NP40-soluble protein abundance": "1.33 ± 0.11"},
      {"target": "UniProt Q7L5N7|A0A087X0A3|Q7L5N7-2", "sequence (Q7L5N7 whole entry, one chain of several)": "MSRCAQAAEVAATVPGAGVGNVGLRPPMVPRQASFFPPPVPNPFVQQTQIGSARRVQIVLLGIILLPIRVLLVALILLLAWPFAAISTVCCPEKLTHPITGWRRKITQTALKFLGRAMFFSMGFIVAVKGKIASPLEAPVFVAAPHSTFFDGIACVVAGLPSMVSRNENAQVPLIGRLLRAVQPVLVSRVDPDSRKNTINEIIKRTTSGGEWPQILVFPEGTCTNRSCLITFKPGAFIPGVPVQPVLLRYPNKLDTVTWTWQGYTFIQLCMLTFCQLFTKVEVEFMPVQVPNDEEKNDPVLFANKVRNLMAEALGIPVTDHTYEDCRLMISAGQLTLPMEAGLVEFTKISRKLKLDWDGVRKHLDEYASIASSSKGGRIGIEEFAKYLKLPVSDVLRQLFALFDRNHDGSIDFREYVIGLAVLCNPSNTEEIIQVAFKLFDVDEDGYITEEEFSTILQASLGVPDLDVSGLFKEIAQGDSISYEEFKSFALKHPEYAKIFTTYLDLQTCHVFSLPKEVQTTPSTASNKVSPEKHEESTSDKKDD", "NP40-soluble protein abundance": "1.01 ± 0.036"},
      {"target": "PPWD1 (UniProt Q96BP3)", "NP40-soluble protein abundance": "1.02 ± 0.036"},
      {"target": "UniProt Q5M775|Q5M775-2|Q5M775-3|Q5M775-4|Q5M775-5", "NP40-soluble protein abundance": "0.992 ± 0.059"},
      {"target": "OVCA2 (UniProt Q8WZ82)", "sequence (Q8WZ82 whole entry)": "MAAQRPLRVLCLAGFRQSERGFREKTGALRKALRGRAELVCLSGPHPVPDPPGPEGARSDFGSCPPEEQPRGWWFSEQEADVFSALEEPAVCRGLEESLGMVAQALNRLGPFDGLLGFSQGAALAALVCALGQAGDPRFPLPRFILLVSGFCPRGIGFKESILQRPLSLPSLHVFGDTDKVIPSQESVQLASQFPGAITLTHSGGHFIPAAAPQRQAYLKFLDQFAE", "NP40-soluble protein abundance": "0.999 ± 0.03"},
      {"target": "UniProt Q7L0J3|Q7L0J3-2", "NP40-soluble protein abundance": "1.02 ± 0.028"},
      {"target": "URB2 (UniProt Q14146)", "NP40-soluble protein abundance": "1.1 ± 0.055"},
      {"target": "MDC1 (UniProt Q14676)", "NP40-soluble protein abundance": "2.34 ± 0.53"},
      {"target": "CBLL1 (UniProt Q75N03)", "sequence (Q75N03 whole entry)": "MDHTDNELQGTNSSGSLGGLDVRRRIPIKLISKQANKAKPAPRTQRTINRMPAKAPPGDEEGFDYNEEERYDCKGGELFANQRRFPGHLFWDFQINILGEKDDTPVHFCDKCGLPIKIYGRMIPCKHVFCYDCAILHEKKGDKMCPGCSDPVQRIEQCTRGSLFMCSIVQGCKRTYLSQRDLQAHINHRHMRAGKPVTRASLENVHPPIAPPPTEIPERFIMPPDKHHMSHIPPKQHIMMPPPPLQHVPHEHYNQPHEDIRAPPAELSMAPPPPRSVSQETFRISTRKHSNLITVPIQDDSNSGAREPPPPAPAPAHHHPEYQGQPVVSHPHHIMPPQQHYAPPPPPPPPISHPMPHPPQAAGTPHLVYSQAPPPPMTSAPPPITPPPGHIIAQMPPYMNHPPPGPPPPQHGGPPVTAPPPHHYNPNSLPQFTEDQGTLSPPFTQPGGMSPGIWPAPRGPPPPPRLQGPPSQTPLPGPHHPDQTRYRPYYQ", "NP40-soluble protein abundance": "0.985 ± 0.016"},
      {"target": "UniProt Q684P5-2|Q684P5-3|Q684P5", "NP40-soluble protein abundance": "0.968 ± 0.026"},
      {"target": "UniProt Q8WWW0|Q8WWW0-2", "sequence (Q8WWW0 whole entry)": "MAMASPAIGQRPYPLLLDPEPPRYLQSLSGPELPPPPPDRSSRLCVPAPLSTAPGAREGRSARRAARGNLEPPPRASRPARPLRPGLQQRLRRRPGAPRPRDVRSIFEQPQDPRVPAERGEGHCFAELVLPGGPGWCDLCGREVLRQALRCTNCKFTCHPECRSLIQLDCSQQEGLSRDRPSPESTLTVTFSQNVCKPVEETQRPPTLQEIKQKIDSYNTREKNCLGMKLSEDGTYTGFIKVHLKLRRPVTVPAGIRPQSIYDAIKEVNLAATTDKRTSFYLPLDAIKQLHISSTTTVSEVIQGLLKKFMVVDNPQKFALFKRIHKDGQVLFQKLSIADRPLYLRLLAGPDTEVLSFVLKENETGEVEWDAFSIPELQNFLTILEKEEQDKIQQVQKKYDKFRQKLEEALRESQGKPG", "NP40-soluble protein abundance": "1.03 ± 0.052"},
      {"target": "ERCC6L (UniProt Q2NKX8)", "NP40-soluble protein abundance": "0.949 ± 0.064"},
      {"target": "CCDC6 (UniProt Q16204)", "sequence (Q16204 whole entry)": "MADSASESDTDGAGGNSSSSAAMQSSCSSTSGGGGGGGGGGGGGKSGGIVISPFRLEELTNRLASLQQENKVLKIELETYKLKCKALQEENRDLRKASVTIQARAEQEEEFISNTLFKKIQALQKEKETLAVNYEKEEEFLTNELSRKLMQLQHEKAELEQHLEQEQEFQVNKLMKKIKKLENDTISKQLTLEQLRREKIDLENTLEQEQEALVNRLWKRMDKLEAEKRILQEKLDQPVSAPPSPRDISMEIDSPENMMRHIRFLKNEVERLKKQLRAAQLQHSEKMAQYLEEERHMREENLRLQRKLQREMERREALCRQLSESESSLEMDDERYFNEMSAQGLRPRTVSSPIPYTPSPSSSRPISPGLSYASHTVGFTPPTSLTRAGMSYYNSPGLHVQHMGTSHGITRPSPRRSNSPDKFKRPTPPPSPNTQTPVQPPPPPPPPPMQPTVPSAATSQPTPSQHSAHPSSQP", "NP40-soluble protein abundance": "0.916 ± 0.027"},
      {"target": "UniProt Q15365", "NP40-soluble protein abundance": "1.01 ± 0.03"},
      {"target": "USP34 (UniProt Q70CQ2)", "NP40-soluble protein abundance": "0.873 ± 0.014"},
      {"target": "UniProt Q71F23", "sequence (Q71F23 whole entry)": "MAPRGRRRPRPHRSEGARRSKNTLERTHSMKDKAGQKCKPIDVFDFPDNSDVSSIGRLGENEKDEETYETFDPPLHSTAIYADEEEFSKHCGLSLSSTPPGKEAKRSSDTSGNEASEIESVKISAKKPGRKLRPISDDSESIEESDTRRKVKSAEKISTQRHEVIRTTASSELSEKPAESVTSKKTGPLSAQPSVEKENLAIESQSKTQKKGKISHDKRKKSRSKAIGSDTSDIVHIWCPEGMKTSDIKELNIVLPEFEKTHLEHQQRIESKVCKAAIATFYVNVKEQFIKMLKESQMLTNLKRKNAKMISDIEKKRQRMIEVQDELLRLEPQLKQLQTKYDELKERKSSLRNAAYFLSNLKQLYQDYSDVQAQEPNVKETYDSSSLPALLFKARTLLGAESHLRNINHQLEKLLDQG", "NP40-soluble protein abundance": "1.08 ± 0.0087"},
      {"target": "RHOT2 (UniProt Q8IXI1)", "NP40-soluble protein abundance": "1.02 ± 0.034"},
      {"target": "THOC2 (UniProt Q8NI27)", "NP40-soluble protein abundance": "2.15 ± 0.77"},
      {"target": "UniProt Q8IXQ5|Q8IXQ5-2|Q8IXQ5-5", "NP40-soluble protein abundance": "0.9769 ± 0.0044"},
      {"target": "UniProt Q8WUB8|Q8WUB8-2|Q8WUB8-3|S5FZ81", "NP40-soluble protein abundance": "1.15 ± 0.061"}
    ]}
  ]
}
